Experimental data published in the supplement of paper PMC10849652.
Targets with a hit are over-represented here; the source holds about 7,900 in all. About 0.6% of all pairs of compound and target were hits.

Key:
Assay in all cases: log2 fold change, soluble protein after heating vs DMSO (PISA); higher = thermal stabilisation; K562 cells, 10 uM, 30 min; active = over 0.2 and 3.5 SD of the protein, either way, in both replicates (recomputed)
[1] = compound: C1=CC=C(C=C1)[C@H](COC2=CC3=C(C=C2)NC(=O)N3)NC(=O)C4=CC=CN(C4=O)CC5=CC(=C(C=C5)F)F
Method in brief: (§1)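 K562 cells at 2×10^6 cells/mL were given 10 μM compound for 30 min. Aliquots then went through 3 min of heating across 48°C-58°C, were pooled, and were extracted in PBS with 0.5% NP-40 at 4°C, and the supernatant after 21,000xg for 90 min was quantified by TMTpro 16plex LC-MS/MS with channel sums equalised. Thermal stability relative to control samples, from duplicates, is given as log2 fold change.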

[2] = compound: CC1=C(SC2=C1C(=N[C@H](C3=NN=C(N32)C)CC(=O)N)C4=CC=C(C=C4)Cl)C
Method in brief: as §1

[3] = compound: CC1=C2C(=CC=C1)N=C(N(C2=O)C3=CC=CC=C3C)CN4C=NC5=C(N=CN=C54)N
Method in brief: as §1

[4] = compound: Cc1sc2c(c1C)C(c1ccc(Cl)cc1)=N[C@@H](CC(=O)OC(C)(C)C)c1nnc(C)n1-2
Method in brief: as §1

[5] = compound: c1ccc([C@@H]2C[C@H]2NC2CCNCC2)cc1
Method in brief: as §1

Measured: log2 fold change

ARFGEF1 (UniProt Q9Y6D6)
inactive: [1] -0.012 | [2] 0.034 | [3] 0.014 | [4] -0.063 | [5] -0.061

BZW2 (UniProt Q9Y6E2)
Chain of UniProt Q9Y6E2 (Q9Y6E2 whole entry, looked up): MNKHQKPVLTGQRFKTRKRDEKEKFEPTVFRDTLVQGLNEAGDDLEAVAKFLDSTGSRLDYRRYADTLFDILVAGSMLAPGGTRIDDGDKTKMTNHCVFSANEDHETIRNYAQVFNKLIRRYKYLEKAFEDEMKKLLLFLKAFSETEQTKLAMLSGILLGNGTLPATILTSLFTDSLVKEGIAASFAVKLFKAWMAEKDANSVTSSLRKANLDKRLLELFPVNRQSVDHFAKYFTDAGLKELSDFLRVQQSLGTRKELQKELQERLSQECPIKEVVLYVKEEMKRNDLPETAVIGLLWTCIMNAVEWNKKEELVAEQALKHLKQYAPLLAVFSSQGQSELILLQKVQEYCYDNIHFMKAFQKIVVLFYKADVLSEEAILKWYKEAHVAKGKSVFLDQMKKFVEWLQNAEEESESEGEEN
inactive: [1] -0.069 | [2] 0.042 | [3] 0.025 | [4] -0.033 | [5] -0.014

ACACB (UniProt O00763)
Chain of UniProt O00763 (O00763 whole entry, looked up): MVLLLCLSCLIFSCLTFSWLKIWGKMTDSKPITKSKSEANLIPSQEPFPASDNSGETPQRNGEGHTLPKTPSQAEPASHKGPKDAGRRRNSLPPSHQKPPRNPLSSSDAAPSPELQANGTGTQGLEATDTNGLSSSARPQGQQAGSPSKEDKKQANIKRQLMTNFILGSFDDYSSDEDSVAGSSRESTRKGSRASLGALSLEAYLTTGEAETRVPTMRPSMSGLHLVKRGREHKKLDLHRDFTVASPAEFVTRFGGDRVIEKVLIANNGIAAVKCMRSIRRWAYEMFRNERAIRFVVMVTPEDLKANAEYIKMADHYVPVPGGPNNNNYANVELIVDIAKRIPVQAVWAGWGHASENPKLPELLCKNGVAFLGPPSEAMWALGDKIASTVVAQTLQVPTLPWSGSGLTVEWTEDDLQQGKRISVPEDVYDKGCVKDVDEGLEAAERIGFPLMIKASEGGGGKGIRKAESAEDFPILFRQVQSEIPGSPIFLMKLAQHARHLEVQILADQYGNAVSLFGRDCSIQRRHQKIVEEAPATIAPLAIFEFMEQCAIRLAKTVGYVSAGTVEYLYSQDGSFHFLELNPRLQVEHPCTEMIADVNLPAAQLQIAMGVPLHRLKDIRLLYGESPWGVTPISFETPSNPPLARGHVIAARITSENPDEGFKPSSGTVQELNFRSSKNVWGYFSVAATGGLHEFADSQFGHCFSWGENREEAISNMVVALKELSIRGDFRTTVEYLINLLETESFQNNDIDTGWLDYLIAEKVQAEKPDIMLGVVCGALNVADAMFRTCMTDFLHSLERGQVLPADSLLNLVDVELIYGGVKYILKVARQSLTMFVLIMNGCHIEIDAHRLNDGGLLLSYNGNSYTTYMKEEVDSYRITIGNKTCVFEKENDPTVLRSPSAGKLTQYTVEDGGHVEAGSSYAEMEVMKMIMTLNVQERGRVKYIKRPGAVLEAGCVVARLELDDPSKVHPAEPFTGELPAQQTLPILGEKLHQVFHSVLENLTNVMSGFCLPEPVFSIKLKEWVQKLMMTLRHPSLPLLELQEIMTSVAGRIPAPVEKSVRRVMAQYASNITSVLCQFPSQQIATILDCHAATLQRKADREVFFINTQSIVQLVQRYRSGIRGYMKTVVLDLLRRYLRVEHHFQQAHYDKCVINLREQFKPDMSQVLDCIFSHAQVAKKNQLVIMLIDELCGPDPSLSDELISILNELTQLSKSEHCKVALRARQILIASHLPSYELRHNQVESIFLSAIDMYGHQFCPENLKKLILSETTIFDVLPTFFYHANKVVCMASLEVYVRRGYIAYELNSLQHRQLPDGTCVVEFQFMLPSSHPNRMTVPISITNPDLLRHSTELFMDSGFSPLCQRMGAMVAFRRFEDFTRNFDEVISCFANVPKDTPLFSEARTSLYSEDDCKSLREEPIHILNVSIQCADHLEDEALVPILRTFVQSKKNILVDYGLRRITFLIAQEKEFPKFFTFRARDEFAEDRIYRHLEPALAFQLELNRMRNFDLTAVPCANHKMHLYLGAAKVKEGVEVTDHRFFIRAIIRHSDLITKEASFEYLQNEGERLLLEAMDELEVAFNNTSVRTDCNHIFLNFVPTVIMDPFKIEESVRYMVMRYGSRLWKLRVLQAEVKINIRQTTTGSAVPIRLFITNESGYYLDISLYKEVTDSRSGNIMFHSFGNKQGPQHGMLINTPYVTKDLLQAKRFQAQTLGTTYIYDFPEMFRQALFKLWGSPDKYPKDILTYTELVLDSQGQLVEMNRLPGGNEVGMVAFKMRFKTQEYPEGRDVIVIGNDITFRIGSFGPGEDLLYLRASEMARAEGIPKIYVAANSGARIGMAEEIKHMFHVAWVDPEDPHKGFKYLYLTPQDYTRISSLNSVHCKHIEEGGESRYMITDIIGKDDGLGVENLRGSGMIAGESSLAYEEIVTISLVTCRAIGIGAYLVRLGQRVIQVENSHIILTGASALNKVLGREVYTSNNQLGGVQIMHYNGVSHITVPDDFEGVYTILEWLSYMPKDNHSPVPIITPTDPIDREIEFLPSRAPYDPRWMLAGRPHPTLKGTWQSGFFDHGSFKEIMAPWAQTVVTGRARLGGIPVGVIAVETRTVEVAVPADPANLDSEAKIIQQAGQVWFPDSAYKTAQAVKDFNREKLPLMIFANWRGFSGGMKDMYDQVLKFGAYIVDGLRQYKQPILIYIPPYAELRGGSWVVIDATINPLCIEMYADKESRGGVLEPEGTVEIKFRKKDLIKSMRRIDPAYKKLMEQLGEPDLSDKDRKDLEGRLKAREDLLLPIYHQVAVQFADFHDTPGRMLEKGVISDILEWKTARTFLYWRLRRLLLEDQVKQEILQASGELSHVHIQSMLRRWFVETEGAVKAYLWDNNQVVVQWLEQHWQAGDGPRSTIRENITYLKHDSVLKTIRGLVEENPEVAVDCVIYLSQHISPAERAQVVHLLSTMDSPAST
inactive: [1] -0.044 | [2] -0.053 | [3] 0.025 | [4] 0.084 | [5] 0.007

ARF4 (UniProt P18085)
inactive: [1] 0 | [2] 0.045 | [3] 0.053 | [4] -0.082 | [5] -0.015

ADK (UniProt P55263)
Chain of UniProt P55263 (P55263 whole entry, looked up): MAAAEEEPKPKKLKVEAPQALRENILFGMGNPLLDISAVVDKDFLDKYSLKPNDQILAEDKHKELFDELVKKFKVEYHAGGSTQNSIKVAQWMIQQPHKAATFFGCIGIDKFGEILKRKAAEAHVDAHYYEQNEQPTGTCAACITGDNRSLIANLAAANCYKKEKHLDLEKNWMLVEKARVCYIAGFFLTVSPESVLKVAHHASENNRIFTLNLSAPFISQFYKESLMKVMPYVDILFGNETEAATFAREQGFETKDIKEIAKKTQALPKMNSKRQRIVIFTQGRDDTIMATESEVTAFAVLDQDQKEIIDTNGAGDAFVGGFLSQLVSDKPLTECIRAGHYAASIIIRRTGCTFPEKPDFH
inactive: [1] 0.026 | [2] 0.036 | [3] 0.154 | [4] -0.008 | [5] -0.057

ABCC5 (UniProt O15440)
Chain of UniProt O15440 (O15440 whole entry, looked up): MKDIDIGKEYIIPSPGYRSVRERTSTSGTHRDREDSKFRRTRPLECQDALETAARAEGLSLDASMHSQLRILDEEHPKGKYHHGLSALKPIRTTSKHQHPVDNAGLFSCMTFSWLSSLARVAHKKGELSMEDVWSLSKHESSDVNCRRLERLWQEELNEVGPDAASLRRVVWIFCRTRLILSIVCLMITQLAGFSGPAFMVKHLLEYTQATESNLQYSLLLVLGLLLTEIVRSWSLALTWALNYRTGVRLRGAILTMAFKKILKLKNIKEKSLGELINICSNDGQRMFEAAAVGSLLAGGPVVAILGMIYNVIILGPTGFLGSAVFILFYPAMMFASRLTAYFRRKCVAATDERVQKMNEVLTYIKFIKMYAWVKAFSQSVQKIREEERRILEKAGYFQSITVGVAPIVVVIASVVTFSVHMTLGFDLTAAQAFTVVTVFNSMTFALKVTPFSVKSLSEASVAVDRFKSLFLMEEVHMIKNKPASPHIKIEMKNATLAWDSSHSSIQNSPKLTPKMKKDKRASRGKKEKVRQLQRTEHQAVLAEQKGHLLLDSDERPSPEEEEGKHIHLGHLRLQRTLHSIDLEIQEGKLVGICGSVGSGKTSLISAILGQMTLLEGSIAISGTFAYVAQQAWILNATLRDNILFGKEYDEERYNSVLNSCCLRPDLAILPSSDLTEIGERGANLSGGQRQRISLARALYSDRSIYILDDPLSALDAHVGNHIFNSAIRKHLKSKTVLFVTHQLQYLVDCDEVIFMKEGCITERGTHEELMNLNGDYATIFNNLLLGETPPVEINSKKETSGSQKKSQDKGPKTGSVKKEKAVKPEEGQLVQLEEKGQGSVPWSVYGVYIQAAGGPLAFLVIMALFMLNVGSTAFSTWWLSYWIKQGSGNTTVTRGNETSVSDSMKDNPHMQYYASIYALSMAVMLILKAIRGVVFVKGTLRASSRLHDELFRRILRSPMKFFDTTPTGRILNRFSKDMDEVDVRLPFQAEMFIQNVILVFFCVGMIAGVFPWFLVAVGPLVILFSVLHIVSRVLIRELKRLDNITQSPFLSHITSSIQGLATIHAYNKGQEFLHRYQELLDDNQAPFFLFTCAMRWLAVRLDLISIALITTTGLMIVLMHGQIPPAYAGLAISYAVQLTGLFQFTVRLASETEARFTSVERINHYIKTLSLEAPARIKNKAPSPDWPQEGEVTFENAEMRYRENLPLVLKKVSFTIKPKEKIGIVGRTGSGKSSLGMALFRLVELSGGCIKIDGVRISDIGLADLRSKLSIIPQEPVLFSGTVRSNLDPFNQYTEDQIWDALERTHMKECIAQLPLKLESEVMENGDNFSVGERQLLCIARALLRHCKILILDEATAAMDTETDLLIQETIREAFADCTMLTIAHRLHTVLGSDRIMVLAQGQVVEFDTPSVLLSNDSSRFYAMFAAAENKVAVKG
inactive: [1] -0.034 | [2] 0.082 | [3] -0.02 | [4] -0.001 | [5] -0.025

ARMC10 (UniProt Q8N2F6)
Chain of UniProt Q8N2F6 (Q8N2F6 whole entry, looked up): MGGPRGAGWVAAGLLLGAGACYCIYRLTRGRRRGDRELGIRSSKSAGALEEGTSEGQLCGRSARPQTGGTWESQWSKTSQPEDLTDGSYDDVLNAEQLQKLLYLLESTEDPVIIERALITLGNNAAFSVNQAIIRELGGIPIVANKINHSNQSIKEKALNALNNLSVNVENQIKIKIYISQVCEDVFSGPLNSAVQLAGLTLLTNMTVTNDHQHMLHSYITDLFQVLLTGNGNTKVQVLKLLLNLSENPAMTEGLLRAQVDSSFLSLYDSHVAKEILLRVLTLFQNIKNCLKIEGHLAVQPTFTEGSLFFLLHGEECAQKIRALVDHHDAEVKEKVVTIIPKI
inactive: [1] 0.035 | [2] -0.017 | [3] -0.006 | [4] 0.012 | [5] -0.009
